From PubChem BioAssay
Compounds with a hit are over-represented: about 0.8% of the library has one in this group of screens.
APEX1 inh – qHTS Assay for Inhibitors of the Human Apurinic/apyrimidinic Endonuclease 1 (APE1); DNA repair nuclease/redox regulator APEX1 (Homo sapiens), P27695; recombinant APE1, TAMRA/BHQ-2 abasic DNA cleavage fluorescence; Potency, µM (doses to about 65.8 µM), actives largely listed as inhibitors; 350,000 compounds, 0.35% hits; AID 2517, 2012; also: nearly all actives have a fitted effect of over 55% in size
Target sequence (P27695 whole entry, looked up): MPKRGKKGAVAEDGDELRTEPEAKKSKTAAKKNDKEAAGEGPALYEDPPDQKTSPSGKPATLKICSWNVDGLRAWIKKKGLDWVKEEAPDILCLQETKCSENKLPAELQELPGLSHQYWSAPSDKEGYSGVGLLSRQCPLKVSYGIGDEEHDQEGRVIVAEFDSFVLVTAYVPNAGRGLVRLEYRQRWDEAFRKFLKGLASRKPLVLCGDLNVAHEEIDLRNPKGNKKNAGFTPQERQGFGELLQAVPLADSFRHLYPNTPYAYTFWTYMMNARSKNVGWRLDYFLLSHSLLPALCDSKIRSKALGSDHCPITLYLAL
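Kinetic fluorescence read (525 ex/598 em nm, three reads 60 s apart) of AP-site incision; signal = third minus first read. Enzyme 0.75 nM, dual-labelled THF duplex 50 nM, compound preincubation 15 min RT.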
Tb PFK block – qHTS Assay to Find Inhibitors of T. brucei phosphofructokinase. ATP-dependent 6-phosphofructokinase (Trypanosoma brucei brucei), O15648. Potency, µM (top dose mostly 57.5 µM), usual class: inhibitors. T. brucei PFK, ADP-Glo luminescence. 330,000 compounds, 0.17% hits; also: nearly all actives have a fitted effect of over 60% in size
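Compounds were pin-transferred as a titration series up to 57 uM into substrate buffer (0.5 mM F6P, 0.1 mM ATP, pH 8.0), then 1.25 nM PFK was added and reactions ran 45 min before ADP-Glo detection.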
PGK inhibitor – qHTS Assay to Find Inhibitors of Phosphoglycerate Kinase; 380,000 compounds, 0.043% hits; PGK/GAPDH coupled, Kinase-Glo luminescence, 60 min; Potency, µM (titrated, usually from 57.5 µM), most hits filed as inhibitors; also: nearly all actives have a fitted effect of over 60% in size
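Luminescent ATP detection (Kinase-Glo Plus) follows a 60-minute room-temperature incubation, with wells lacking PGK as controls. Buffer: 100 mM TEA (pH 7.6), 5 mM MgCl2, 0.01% Tween-20. Coupling enzyme GAPDH (100 nM final) supplies unstable 1,3-BPG in-well.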
TDP1 inh – qHTS Assay for Inhibitors of Tyrosyl-DNA Phosphodiesterase (TDP1). Tyrosyl-DNA phosphodiesterase 1 (Homo sapiens), Q9NUW8. recombinant TDP1, AlphaScreen DNA substrate cleavage. Potency, µM (top dose mostly 130 µM), actives largely listed as inhibitors. 350,000 compounds, 0.28% hits. AID 485290, 2010; also: nearly all actives have a fitted effect of over 40% in size
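AlphaScreen read-out: signal falls as enzyme removes the 3' tyrosine-FITC from a 5'-biotinylated DNA oligo (15 nM, 5 min, RT). Enzyme was E. coli-made recombinant Tdp1 at 1 nM, exposed to compound for 15 min beforehand; beads 10 ug/ml, 10 min.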
FEN1 inhibitor – qHTS Assay for the Inhibitors of Human Flap endonuclease 1 (FEN1) | P39748 | Recombinant FEN1 flap cleavage, fluorescence, 15 min | Potency, µM (highest dose often 114 µM), actives largely listed as inhibitors | 390,000 compounds, 0.35% hits | AID 588795, 2011; also: nearly all actives have a fitted effect of over 65% in size
Target sequence (P39748 whole entry, looked up): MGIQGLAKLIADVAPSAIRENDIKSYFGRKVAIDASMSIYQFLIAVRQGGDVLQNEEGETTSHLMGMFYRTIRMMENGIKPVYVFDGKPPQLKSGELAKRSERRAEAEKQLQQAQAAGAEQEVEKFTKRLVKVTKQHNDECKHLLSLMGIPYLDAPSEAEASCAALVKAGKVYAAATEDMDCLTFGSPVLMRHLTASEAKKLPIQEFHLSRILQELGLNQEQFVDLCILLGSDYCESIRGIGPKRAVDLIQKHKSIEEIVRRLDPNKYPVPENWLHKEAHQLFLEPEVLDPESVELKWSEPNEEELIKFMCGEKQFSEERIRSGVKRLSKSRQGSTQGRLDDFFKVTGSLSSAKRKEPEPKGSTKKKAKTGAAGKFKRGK
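Read-out was taken twice, immediately and after 15 min, following addition of 50 nM substrate to 10 nM FEN1 that had sat with test compound for 15 min at room temperature. Curves came from a four-parameter Hill model.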
PI4K2A block – qHTS for small molecular inhibitors of PI4K2A; 420,000 compounds, 0.13% hits; purified PI4K2A, ADP-Glo luminescence, 1 h; stronger effect = lower value; activity change, negative = inhibition, % at 76.9 µM; Phosphatidylinositol 4-kinase type 2-alpha (Homo sapiens), Q9BTU6; in the data active = activity change below about -50%; inconclusive = mostly about -30% to -49%
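In this quantitative HTS, ADP production by PI4K2A was quantified luminescently after 1 h at ambient temperature; 100 microM adenosine served as plate-quality control.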
A number is an active result; n = inactive; u = inconclusive; x = not tested or not shown; ! = not confirmed by another sample; [ ] = remark or other dose. Unless noted, calls follow the shape of the dose curve; as a rule, active = well fitted curve in the direction sought with a large enough effect; inconclusive = small, poorly fitted or top-dose-only effect, or another doubt; inactive = no such curve, though single readings can be large; an effect the other way counts as inactive or inconclusive.

SMILES	APEX1 inh	Tb PFK block	PGK inhibitor	TDP1 inh	FEN1 inhibitor	PI4K2A block
Cc1cccn2c(=O)c3cc(C#N)c(=NC(=O)c4ccccc4)n(Cc4ccco4)c3nc12	x	x	n	x	50µM!	u
COc1ccc2nc(-c3ccco3)c(-c3ccco3)nc2c1	8.91µM	n	n	x	u	n
Cc1cc(=O)c2c(O)c3c(O)cc(O)c4c5c(O)cc(O)c6c(O)c7c(=O)cc(C)c8c1c2c(c34)c(c65)c78	3.2µM	x	x	n	x	x
COc1c(C)c2c(c(O)c1C/C=C(\C)CCC(=O)OCCN1CCOCC1)C(=O)OC2	n	x	x	x	x	n
Cc1ccc(C)c(SC2=NS(=O)(=O)c3ccccc32)c1	x	x	x	n	x	x
COc1ccc(C(=O)N(Cc2ccccc2)Cc2ccccc2)cc1COc1ccc(NC(C)=O)cc1	x	x	x	n	x	x
COc1cc2c(NC3CCN(C)CC3)nc(N3CCCN(C)CC3)nc2cc1OCCCCN	x	x	x	x	10µM	x
O=C(COC(=O)c1cccnc1Cl)c1ccccc1	n	n	n	n	n	-71
Cc1ccc2nc(-c3ccc(N=Nc4cc(S(=O)(=O)O)c5ccccc5c4O)cc3)sc2c1S(=O)(=O)O	x	x	x	n	7.08µM	x
O=C1Nc2ccc(I)cc2C1=Cc1cc(Br)c(O)c(Br)c1	x	x	x	x	35µM	x
CCCCN(CCC(=O)O)c1ccc(/C=C/c2ccnc3ccccc23)cc1	x	x	x	x	n	x
Nn1c(SCC(=O)N2c3ccccc3Sc3ccc(Cl)cc32)nnc1-c1n[nH]c2c1CCC2	x	x	x	x	x	n
O=c1oc(Nc2ccc(F)cc2)nc2ccccc12	u	n	n	n	n	-57
COc1ccc(-c2cc(C(=O)O)[nH]n2)cc1OC	n	n	n	n	n	-73.0
O=C(N/N=C/c1ccco1)c1ccn[nH]1	n	n	n	n	n	-76.0
CC(=O)Nc1ccc(NC(=O)c2cc(-c3ccc(C)c(C)c3O)n[nH]2)cc1	n	n	n	x	n	n
CC(=O)c1ccc2c(c1)C1C=CCC1C(C(=O)O)N2 (configuration not stated)	u	8.5µM	14µM	n	13µM	n
CC(=O)Nc1cc(NC(C)=O)cc(C(=O)N2CCCC3CCCCC32)c1 (configuration not stated)	17µM	u	n	x	n	n
CC1OC(OC2C(Oc3c(-c4ccc(O)cc4)oc4cc(O)cc(O)c4c3=O)OC(COC3O[C@@H](C)[C@H](O)[C@@H](O)C3O)C(O)C2O)C(O)C(O)C1O (some centres not stated)	n	n	n	x	n	n
C=CCc1cccc2cc(C(=O)Nc3ccc(CC(=O)O)cc3)c(=O)oc12	u	n	n	50µM	u	n
Cc1ccc(C(=O)NCCOc2cccc(C)c2)cc1	n	n	n	n	n	n
CC(=O)Nc1ccc(OCc2cccc(-c3nc4ccccc4c(=O)n3Cc3ccco3)c2)cc1	x	x	x	n	x	x
COc1cc2c(cc1OC)C1O[C@](c3ccsc3)(C2)Oc2c1c(=O)oc1ccc(F)cc21	n[12.4 µM]	n[11.5 µM]	x	x	x	x
Brc1c(-c2ccccc2)nc2n1Cc1ccccc1-2	n	n	n	n	n	n
C(=C/c1nccc2c1[nH]c1ccccc12)/c1ccc2c(c1)OCO2	n	n	n	n	44.7µM	n
SMILES	APEX1 inh	Tb PFK block	PGK inhibitor	TDP1 inh	FEN1 inhibitor	PI4K2A block
COc1ccc2cc(C(C)C(=O)OC(C)C)ccc2c1 (configuration not stated)	n	n	n	79µM	n	n
N#C/C(=C\c1ccc(-c2ccc(Cl)c(C(=O)O)c2)o1)c1nc2ccccc2[nH]1	27µM	n	u	x	n	n
Cc1ccc(NS(=O)(=O)c2ccc3c(ccn3C)c2)cc1C	x	x	x	n	x	x
CCOc1ccc(-c2c(C(=O)N/N=C/c3cccnc3)nnn2-c2nonc2N)cc1	n	n	n	50µM	n	n
Cc1ccccc1OCCN1CCCC1	n	n	n	79.4µM	n	n
COc1cc2c(NC3CCN(C)CC3)nc(N3CCCN(C)CC3)nc2cc1OCc1ccccc1	x	x	x	x	22µM	x
Cc1nc(NC(=O)c2ccccc2)sc1-c1csc(Nc2ccc(C(=O)O)cc2)n1	n	n	u	n	35.5µM	n
COc1cc2c(NC3CCN(C)CC3)nc(N3CCCN(C)CC3)nc2cc1OCCCCCN(C)C	x	x	x	x	22.4µM	x
C=CCNC(=O)C1CCN(c2cncnc2)CC1	x	x	x	x	x	n
O=C1CCc2cc([S+](=O)([O-])NC3CCOCC3)ccc2N1	x	x	x	n	x	x
COc1ccc2nc(SCc3ncc(C)c(OC)c3C)[nH]c2c1	x	x	x	x	x	n
O=C(O)CCc1c2ccc(=O)c(O)c-2oc2c(O)c(O)ccc12	x	x	x	x	1.4µM	x
Cc1nc2c(nc1C)C(=O)c1ccccc1C2=O	x	x	n	x	n	-56
COc1ccc2nc(-n3c(O)c(C4=c5ccccc5=NC4=O)[nH]c3=S)sc2c1	n	n	u	n	31.6µM	n
O=C(O)CCCN1C(=O)/C(=C\c2ccc(-c3nc4ccccc4s3)o2)SC1=S	u	n	u	u	35µM	n
COc1cccc(Cn2ncc3c4sc(SC)cc4n(C)c3c2=O)c1	x	x	x	n	x	x
Cc1nc(N2CCCCC2)c2sc(=S)n(C)c2n1	n	n	n	n	n	n
CN(C)c1ccc(/C=C/c2c3c(nc4ccccc24)CCCC3)cc1	x	x	x	x	n	x
Cc1ccsc1CNc1ncnc2ccc(-c3ccc4c(c3)OCO4)cc12	x	x	x	n	x	x
Nc1nnnn1/N=C/c1ccc(O)cc1	n	n	n	n	n	n
C=Cc1cc(F)c(S(=O)(=O)N2CCN(S(=O)(=O)c3ccc4c(c3)OCCO4)CC2)cc1F	x	x	x	n	x	x
O=C(c1ccccc1)N1CCN(c2nc(-c3cccs3)nc3ccccc23)CC1	x	x	x	n	x	x
COc1cc2c(NC3CCN(C)CC3)nc(N3CCCN(C)CC3)nc2cc1OCCN(C)C	x	x	x	x	25.1µM	x
COc1cc(F)c(S(=O)(=O)N2CCN(S(=O)(=O)c3ccco3)CC2)c(F)c1	x	x	x	n	x	x
COC(=O)c1ccc(C=NNC(=O)c2cc(-c3ccc(C)c(C)c3)n[nH]2)cc1	x	x	x	x	x	n
COc1ccc(-n2cccc2/C=C2\C(=N)N3N=C(c4ccco4)SC3=NC2=O)cc1	10µM	n	u	x	u	n
O=C(CN1C(=O)S/C(=C\c2cc(Cl)c(O)c(Cl)c2)C1=O)Nc1ccccc1	n	n	n	x	n	n
